Structures are written as SMILES. Inconclusive results are not listed. Calls of active or inactive are those of the source. The rule behind the calls is not given here.

The nature of the assay: apoptosis induction over several timepoints – cell-based, HT29 HRAS, caspase 3/7 luminescence, multiple timepoints, dry powder, mechanism study for HRAS target identification (AID 652070). Particulars: max activity: measured here: third timepoint caspase 3/7, at 0.068 µM, stronger effect = higher value unless noted.

Take `O=C(NCCOCCOCCOc1ccc(N(C(=O)CCl)C(C(=O)NCCc2ccccc2)c2cccs2)cc1Cl)c1ccc(COC2C#CCCCCC2)cc1` (configuration not stated): the max activity was found to be 24.4% and the outcome was inactive.
Consider `Cc1onc(C(=O)N2CCN(C(c3ccc(Cl)cc3)c3ccc(Cl)cc3)CC2)c1[N+](=O)[O-]`, for which the max activity was 13.3% [measured here: third timepoint caspase 3/7, at 0.0001 µM, stronger effect = higher value] and the call was inactive.
Regarding `COc1ccc(N(C(=O)CCl)C(C(=O)NCCc2ccccc2)c2cccs2)cc1Cl` (configuration not stated), the max activity was 22.2% [measured here: third timepoint caspase 3/7, at 8 µM, stronger effect = higher value] and the compound was called inactive.
In the case of `Cc1onc(C(=O)N2CCN(C(c3ccc(Cl)cc3)c3ccc(OCCOCCOCCNC(=O)OC(C)(C)C)cc3)CC2)c1[N+](=O)[O-]` (configuration not stated), the max activity is 22.2% [measured here: third timepoint caspase 3/7, at 0.0001 µM, stronger effect = higher value] and the outcome was inactive.
Turning to `CO[C@H]1C[C@@H]2CC[C@@H](C)[C@@](O)(O2)C(=O)C(=O)N2CCCC[C@H]2C(=O)O[C@H]([C@H](C)C[C@@H]2CC[C@@H](O)[C@H](OC)C2)CC(=O)[C@H](C)/C=C(\C)[C@@H](O)[C@@H](OC)C(=O)[C@H](C)C[C@H](C)/C=C/C=C/C=C/1C`, the max activity is 31.1% [measured here: third timepoint caspase 3/7, at 35 µM, stronger effect = higher value] and the result was inactive.
For `CCC(=O)N(c1ccc(OC)c(Cl)c1)C(C(=O)NCCc1ccccc1)c1cccs1` (configuration not stated), the max activity was 17.8% and the compound was called inactive.

The values are drawn from PubChem BioAssay AID652070 (Broad Institute, 2013).
